# From PubChem BioAssay
# IMPase Li inh – cell-permeable IMPase inhibitors with lithium potentiation; 210,000 tested, 0.35% active; Potency, µM (doses to about 59.4 µM), actives largely listed as inhibitors; CHO-M1 cells, IP1 TR-FRET (IP-One), carbachol + lithium;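 also: IP1 builds up when IMPase is blocked and the TR-FRET signal falls; nearly all actives have a fitted effect of over 50% in size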
#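 Lithium-sensitised IP1 accumulation assay; M1-expressing CHO cells treated 30 min at 37C with compound. Competitive antibody detection by time-resolved FRET followed a 10 min room-temperature lysis step.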
# HTT aggregate – reduces HttQ103-GFP aggregates in PC12 cells; Potency, µM (doses to about 46.1 µM), actives largely listed as inhibitors; PC12 HttQ103-GFP aggregates, Acumen cytometry, 40 h; AID 1688; 220,000 tested, 1.1% active; also: nearly all actives have a fitted effect of over 60% in size
#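 Quantitative HTS on tebufenozide-induced (100 nM) PC12 cells stably expressing polyQ103 Huntingtin exon 1–GFP. Reduction of bright GFP aggregates, detected by laser scanning cytometry after lysis, identified actives across the titration.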
# PNC inhibitor – blocks assembly of the perinucleolar compartment; PC3M PTB-GFP, PNC prevalence imaging, 16 h; hits give low values; activity change (PNC), negative = inhibition, % at 10 µM; 140,000 tested, 3.1% active; AID 2417;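 active = readout at or below -70, meaning at least 70% loss of cells showing the perinucleolar compartment, a nuclear body marking cancer cells; inconclusive = readout between -30 and a set limit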
#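 Compounds are pinned in duplicate onto adhered PC3M cells stably expressing GFP-tagged PTB and incubated 16 h at 37 C. Cells are then fixed, nuclei stained with Hoechst, and PNC-positive cells counted.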
# NPSR antag – blocks cAMP signaling of the human neuropeptide S receptor | Potency, µM (series often up to 38.3 µM), usual class: inhibitors | CHO-NPSR cells, cAMP TR-FRET, antagonist mode | 220,000 tested, 1% active | Q6W5P4; also: nearly all actives have a fitted effect of over 50% in size
# Target sequence (Q6W5P4 whole entry, looked up): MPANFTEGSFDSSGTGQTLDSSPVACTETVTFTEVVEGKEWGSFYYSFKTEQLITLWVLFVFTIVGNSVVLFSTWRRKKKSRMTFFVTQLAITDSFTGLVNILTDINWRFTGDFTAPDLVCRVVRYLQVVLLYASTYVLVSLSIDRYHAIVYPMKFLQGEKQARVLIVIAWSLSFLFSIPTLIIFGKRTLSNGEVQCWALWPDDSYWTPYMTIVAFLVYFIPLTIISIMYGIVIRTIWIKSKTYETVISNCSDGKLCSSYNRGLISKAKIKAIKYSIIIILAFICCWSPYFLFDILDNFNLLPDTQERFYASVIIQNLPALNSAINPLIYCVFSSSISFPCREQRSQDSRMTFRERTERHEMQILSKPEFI
# IMPase cell inh – IMPase inhibition in cells; inhibition (IP1 accumulation), % at 46.1 µM; P97697; AID 901; 120,000 tested, under 10 active; CHO-M1 cells, IP1 accumulation, HTRF TR-FRET ratio; active = well fitted curve in the direction sought with a large enough effect in the signal ratio, not every such curve was filed as active; inconclusive = small, poorly fitted or top-dose-only effect, or a change in a side signal; inactive = no such curve, though single readings can be large or run the other way; the % refers to the signal ratio;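 also: cells stimulated with carbachol in lithium chloride buffer; higher means more IMPase inhibition seen as more IP1 and lower FRET ratio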
# Target sequence (P97697 whole entry, looked up): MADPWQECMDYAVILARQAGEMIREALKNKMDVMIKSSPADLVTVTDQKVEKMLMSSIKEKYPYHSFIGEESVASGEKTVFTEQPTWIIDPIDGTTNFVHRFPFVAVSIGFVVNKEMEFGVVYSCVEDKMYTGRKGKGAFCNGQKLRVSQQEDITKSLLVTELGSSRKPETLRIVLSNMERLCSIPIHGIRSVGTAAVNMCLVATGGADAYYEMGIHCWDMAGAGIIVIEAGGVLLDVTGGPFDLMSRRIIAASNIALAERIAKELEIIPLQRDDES
#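 Carbachol-driven Gq signalling in CHO-M1 cells (2000/well) generates IP1. Compounds that block IMPase raise IP1 and so reduce the FRET signal from Eu-anti-IP1 and d2-IP1 after a 10 min room-temperature lysis.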
# HTT ATP protect – protects HTT-Q103 PC12 cells, measured by ATP; PC12 HTT-Q103 induced, cytoprotection, ATP luminescence, 40 h; Potency, µM (titrated, usually from 56.4 µM), hits mostly activators; 230,000 tested, 0.14% active; AID 1471; also: nearly all actives have a fitted effect of over 45% in size
#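 Rat PC12, Q103 Htt exon1-GFP fusion, ecdysone promoter; tebufenozide inducer 100 nM final; compound titration; qHTS, 1500 cells/well; ATPlite luminescent read.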
# Numbers stand for hits; n = inactive; u = inconclusive; x = not tested or not shown; [ ] = another dose, or the depositor's remark. Most compounds without a hit are left out; they make up all but 3.4% or so of the library. Unless noted, calls follow the shape of the dose curve; as a rule, active = well fitted curve in the direction sought with a large enough effect; inconclusive = small, poorly fitted or top-dose-only effect, or another doubt; inactive = no such curve, though single readings can be large; an effect the other way counts as inactive or inconclusive.
SMILES,IMPase Li inh,HTT aggregate,PNC inhibitor,NPSR antag,IMPase cell inh,HTT ATP protect
COc1ccccc1NS(=O)(=O)c1cc(Cl)ccc1OC,n,n,-114,n,n,n
O=[N+]([O-])c1ccc2c(c1)ncn2-c1ccccc1,n,n,u,n,x,x
C=CCn1c(SC2CCOC2=O)nc2sc(C)c(C)c2c1=O (stereo not drawn),n,n,-80,n,n,n[10 µM]
Cc1ccc(C(NC(=O)C(C)C)c2cc([N+](=O)[O-])c3cccnc3c2O)cc1 (stereo not drawn),n,20µM,u,n,x,n[10 µM]
Nc1ccc2nc(-c3ccc(Cl)cc3)[nH]c2c1,10µM,n,n,n,n,n
CCOC(=O)C1CCN(Cc2ccc(F)c(F)c2)CC1,n,n,-101,n,n,n
COc1ccc(C(C)C(=O)c2ccc(O)cc2O)cc1 (stereo not drawn),n,x,x,x,x,n
Cc1ccc(CNC(=O)c2sc3nc(-c4ccc(F)cc4)ccc3c2N)cc1,x,x,x,x,n,x
COC(=O)Cc1c[nH]c2cccc(OCC(O)CN(Cc3ccccc3)C(C)C)c12 (stereo not drawn),n,n,-80,n,n,n[10 µM]
O=c1oc2ccccc2cc1-c1nc(-c2cccs2)cs1,n,n,u,n,n,n
CCOc1ccc2nc(NC(=O)Cn3[nH]c(=O)c4ccccc4c3=O)sc2c1,x,n[9.22 µM],x,n[7.67 µM],x,n[10 µM]
CC(c1ccccc1)n1cc(C(=O)NCC2CCCO2)nn1 (stereo not drawn),n,n,-100.0,n,n,n[10 µM]
CCN=C(Nc1ccc2c(c1)OCO2)SC1CC(=O)N(c2ccccc2F)C1=O (stereo not drawn),n,n,n,n,n,n
COC(=O)c1cc(C(=O)OCC(=O)NCc2ccc3c(c2)OCO3)cc([N+](=O)[O-])c1,n,n,n,n,x,n[10 µM]
Cc1oc2c(c1C(=O)N1CCC(C)CC1)C(=O)c1ccccc1C2=O,n,7.1µM,n,n,x,x
O=C1Nc2c(c(=O)[nH]c(=O)n2-c2ccccc2)C1(NS(=O)(=O)c1ccc(Cl)cc1)C(F)(F)F (stereo not drawn),x,x,x,x,n,x
CCCS(=O)(=O)N1CCCC(C(=O)NC2CCCC(C)C2C)C1 (stereo not drawn),n,n,-82,n,n,n[10 µM]
Cc1ccc(C(c2c(O)nc3n(c2=O)CCS3)c2c(O)nc3n(c2=O)CCS3)cc1,n,n,-80.7,n,x,n[10 µM]
O=C(O)c1cc2nc3c(c(C(F)(F)F)n2n1)CCc1ccccc1-3,n,n,-87,n,n,n
O=C(CSc1nc2ccccc2s1)Nc1cc(S(=O)(=O)N2CCOCC2)ccc1O,n,n,n,n,n,n[10 µM]
Cc1cc(C)cc(NCC(=O)Nc2c(C)cccc2C)c1,n,u,-90,n,n,n[10 µM]
O=S(=O)(Nc1cccc2ncccc12)c1cccs1,n,13µM,u,u,n,n[10 µM]
COc1ccc(CC(=O)Nc2ccc(-c3noc(-c4cc(OC)c(OC)c(OC)c4)n3)cc2)cc1,n,n,-100,n,n,n[10 µM]
CCSc1ccccc1C(=O)Nc1cccnc1,n,n,-100,n,u,n[10 µM]
CCOc1ccc(N(CC(=O)Nc2ccc3c(c2)OCO3)S(=O)(=O)c2ccccc2)cc1,x,x,x,x,n,x
SMILES,IMPase Li inh,HTT aggregate,PNC inhibitor,NPSR antag,IMPase cell inh,HTT ATP protect
CCc1cc(OCCCSc2nc(C)cc(=O)[nH]2)ccc1Cl,n,35µM,n,n,n,n
CC1=C(C(=O)OC2CCCCCC2)C(c2cccc(F)c2F)CC(=O)N1 (stereo not drawn),x,x,x,x,n,x
COC(=O)c1ccc(NC(=O)c2ccccc2NS(C)(=O)=O)cc1,n,u,-104,n,n,n[10 µM]
CN1CCN(C(=O)c2cc(C(C)(C)C)cc(C(C)(C)C)c2)CC1,n,n[9.22 µM],x,n,x,n[10 µM]
CCc1cccc2c(C(=O)COC(=O)c3nn(C)c(=O)c4ccccc34)c[nH]c12,n,n,-109,n,n,n
COc1ccc(O[C@H]2C=C[C@@H](c3ccccc3)O[C@H]2COC(=O)CC/C(C)=N\O[C@@H](C)CN2CCCCc3nc(C)c(C)cc32)cc1,x,x,x,x,x,n[10 µM]
COc1ccc(CNC(=O)COC(=O)Cc2ccc(Cl)cc2Cl)cc1,n,0.56µM,n,n,n,n[1.9 µM]
Cc1onc(-c2ccccc2Cl)c1C(=O)N(C)C1CCCCC1,n,14µM,n,n,n,n
Cc1nc2c(Br)cc(Br)cc2cc1O,u,11µM,n,u,n,n
COc1ccc(C(=O)OCC(=O)NCc2ccc3c(c2)OCO3)cc1[N+](=O)[O-],n,n,-107,n,n,n[10 µM]
O=C(Nc1ccc(Cl)cc1)c1cc(S(=O)(=O)N2CCOCC2)cs1,n,10µM,n,n,n,n
COc1ccc(-c2noc(CCC(=O)Nc3cccnc3)n2)cc1OC,n,n,-100,n,n,n
O=c1c(Cl)c(NCc2ccccc2)cnn1C12CC3CC(CC(C3)C1)C2,n,n,n,n,x,n[10 µM]
N#CC(C#N)=Cc1cccn1-c1ccc(S(N)(=O)=O)cc1,n,n,x,n,x,u
CO/N=C/c1ccc(N2CCN(C(=O)c3cccc(C(F)(F)F)c3)CC2)c([N+](=O)[O-])c1,n,u,n,n,n,n[10 µM]
Cc1cccnc1N(C(=O)Nc1ccccc1)C1=NCC(C)(C)S1,n,n,-89.1,n,n,n
CN(C)CCN(Cc1ccccc1)S(=O)(=O)c1cccc2cccnc12,x,x,x,x,x,n
Cc1cccc(NC(=O)c2c(-c3ccccc3)noc2C)n1,n,n,x,n,x,2.2µM
CC1(C)CC2CC(C)(CN2C(=O)CN2C(=O)c3ccccc3C2=O)C1 (stereo not drawn),n,n,u,n,n,n
Cn1c2ccccc2c2c(C(=O)N3CCN(c4cccc(C(F)(F)F)c4)CC3)cn(C3CCCCC3)c(=O)c21,x,x,x,x,n,x
CC(C)n1c2ccccc2c2nnc(SCC(=O)Nc3ccccc3C(=O)O)nc21,7.9µM,n,x,n,x,n
COc1cc(NC(=O)C2CCCN(S(=O)(=O)c3cccc4nsnc34)C2)cc(OC)c1 (stereo not drawn),n,n,n,n,n,n
CCOC(=O)c1c(C)cccc1OCC(N)=O,n,n,-100.0,n,n,n[10 µM]
O=c1[nH]c(SCc2nc3c(cnn3-c3ccccc3)c(=O)[nH]2)nc2ccccc12,u,n,-108.4,n,n,n
CCc1cc2ccccc2nc1SCC(=O)Nc1cc(C)on1,10µM,n,n,n,n,n
Cc1[nH]c2ccccc2c1/C=N/NC(=O)c1cc(-c2cccs2)[nH]n1,n,n,n,n,n,n[10 µM]
COc1ccc(NC(=O)CCc2nc(-c3ccc(C)cc3)no2)c(OC)c1,n,n,-103,n,n,n
CC(C)N1C(=O)/C(=C/c2nc3ccccc3c(=O)n2-c2ccccc2)c2ccccc21,n,u,n,10µM,n,n[10 µM]
Cc1ccc(CNC(=O)CSc2nc3ccsc3c(=O)n2Cc2ccccn2)cc1,n,n,x,n,x,n
Cc1ccnc(NC(=O)c2cc(-n3cnnc3)ccc2Cl)c1,n,n,-100,n,n,n[10 µM]
